Reference: PubChem BioAssay AID597 (National Center for Advancing Translational Sciences (NCATS), 2007)
About 60 (0.09%) of roughly 68,000 compounds were called active. Not all results are given here. Values without a mark were called inactive. The call rests on the fitted dose curve; in most records, active means well fitted curve in the direction sought with a large enough effect; inconclusive means small, poorly fitted or top-dose-only effect; inactive means flat fitted curve, though single readings scatter.

Experiment: qHTS Assay for Epigenetic Modulators; further: % of control where 0% means no effect
Details: mouse C127i GFP locus derepression, cytometry, 30 h; series mostly up to 46.1 µM; GFP derepression (activation): at the top concentration
From the text: NIH Molecular Libraries Screening Centers Network [MLSCN] NIH Chemical Genomics Center [NCGC] MLSCN Grant: 1 X01 MH079860-01 Assay Provider: Elisabeth D. Martinez, University of Texas SW Medical Center NCGC Assay Overview: The Locus Derepression assay detects the derepression of a GFP reporter that is stably integrated in a region of the genome of murine c127i mammary cells that is presumably silenced. GFP transcription in this construct is controlled by a CMV promoter, which normally is strong and constitutively active. However, this line was selected for lack of constitutive expression of the GFP protein. GFP production can be induced by incubating the cells with histone deacetylase or DNA methyltransferase inhibitors. Compounds that cause derepression of the locus to express GFP are identified by enumerating GFP positive cells using a laser-scanning microplate cytometer. For further details of this screen and follow-up characterization, see R.L. Johnson, W. Huang, A. Jadhav, C.P. Austin, J. Inglese, E.D. Martinez, A Quantitative High-Throughput Screen Identifies Potential Epigenetic Modulators of Gene Expression, Analytical Biochemistry (2008) 375(2):237-48.
NCGC Assay Protocol Summary: Two hundred and fifty cells in 5 uL per well were dispensed into black, clear-bottom 1536-well plates. Twenty-three nL compound was transferred to the assay plate and cells were incubated 30 hours at 37 C. Medium was removed, cells were washed two times with PBS, and GFP-positive cells were enumerated as fluorescent objects between the sizes of 20 to 120 um width and depth using an Acumen Explorer. Keywords: NIH Roadmap, MLSCN, MLI, MLSMR, qHTS, NCGC, qHTS, HDAC, DNMT, HAT, DNA methyltransferases, histone acetyl transferases, histone deacetylases

| Structure (SMILES) | GFP derepression (activation) |
| --- | --- |
| COc1ccc(CNC(=O)C2CCN(S(=O)(=O)N3CCOCC3)CC2)cc1 | 4.7% |
| COc1ccc(C(CC(=O)O)NC(=O)Cc2ccccc2)cc1 (stereo unspecified) | 0.9% |
| COC(=O)c1ccc(N(CC(=O)NC2CCCC2)C(=O)CNC(=O)c2ccco2)cc1 | -1.3% |
| COc1ccc2[nH]c3c(=O)n(Cc4ccco4)cnc3c2c1 | 0.4% |
| CCCSc1nc2c(c(=O)n(C)c(=O)n2C)n1Cc1ccc(C)cc1 | 4.3% |
| O=C(CN1CCN(C(=O)c2cccc(F)c2)CC1)Nc1ccccc1F | 2.3% |
| Cc1cc(N(C)C)cc(C)[n+]1[O-] | -2.2% |
| O=C(c1cccc(F)c1)N1CCC2(CCCN(Cc3ccncc3)C2)CC1 | 0% [at 9.22 µM] |
| O=c1[nH]c(=O)n([C@H]2C[C@H](O)[C@H](CO)O2)cc1Br | 0% |
| Cc1cccc(NC(=O)CSc2nc3c(c(=O)[nH]2)CCC3)c1C | 0% |
| Cc1nn(-c2ccccc2)c2[nH]c(C(F)(F)F)cc(=O)c12 | -2.9% |
| COC(=O)c1cc(C(=O)OC)cc(N2C(=O)CC(N3CCN(c4ccccc4)CC3)C2=O)c1 (stereo unspecified) | 5.1% |
| CSCCC(NS(=O)(=O)/C=C/c1ccccc1)C(=O)N1CCC(C)CC1 (stereo unspecified) | -1.5% |
| C=CCc1cccc2cc(C(=O)OCC)c(=O)oc12 | 0.1% |
| COC(=O)c1ccc(CSc2ccccc2C)o1 | 2.1% |
| CCN(c1ccccc1)S(=O)(=O)c1cccc(C(=O)O)c1 | 1.2% |
| COCCn1c(=O)c(-c2cccs2)nc2cnc(N3CCN(C)CC3)nc21 | -2.7% [at 9.22 µM] |
| CN(Cc1ccco1)c1ncncc1-c1ccoc1 | 3.4% [at 9.22 µM] |
| CN/C(=C\[N+](=O)[O-])NCCSCc1csc(CN(C)C)n1 | 0% [at 20.6 µM] |
| Cc1cccc(Cn2c(N3CCN(c4ccccc4)CC3)nc3c2c(=O)n(C)c(=O)n3C)c1 | 0% |
| O=C(c1ccc(=O)[nH]c1)N(Cc1ccco1)C1(C(=O)NC2CCCCC2)CCCCC1 | -2.2% |
| CCCCC(CC)C(=O)Nc1ccc(Cl)cn1 (stereo unspecified) | -1.7% |
| O=C(Nc1ccccc1)N[C@H]1C[C@H](C(=O)O)Nc2cc(Cl)cc(Cl)c21 | 0% |
| CC1(C)CC(=O)c2cc(OCC(=O)NCC3CCCO3)ccc2O1 (stereo unspecified) | -1% |
| COc1ccccc1CN1CC2(CCN(S(=O)(=O)c3ccccc3)CC2)C1 | -2.3% [at 9.22 µM] |
| COc1ccc2[nH]c3cc4c(=O)c5cc(OC)ccc5[nH]c4cc3c(=O)c2c1 | 1.1% [at 9.22 µM] |

| Structure (SMILES) | GFP derepression (activation) |
| --- | --- |
| Oc1c(C(c2ccccn2)N2CCOCC2)ccc2cccnc12 (stereo unspecified) | 1.6% |
| Cc1ccc(C(c2nnnn2C(C)(C)C)N2CCc3ccccc3C2)cc1 (stereo unspecified) | -2.3% |
| CCOC(=O)C1(C(F)(F)F)N=C(N(C)C)OC(N(C)C)=N1 | 0% |
| CCC[C@H]1C(=O)N2C(N(C)C)=Nc3ccc(C)cc3N2C1=O | 1.7% [at 20.6 µM] |
| Cc1cc(N2CCCCC2)nc2ccc(Cc3ccc4nc(N5CCCCC5)cc(C)c4c3)cc12 | -2.2% [at 9.22 µM] |
| CCOCC(=O)Nc1cc(OC)c(Cl)cc1OC | 0% |
| COCc1nc2ccccc2n1Cc1ccccc1Br | 2.1% |
| O=C(NC1CCCCC1)n1c(=O)oc2cc(S(=O)(=O)N3CCCCC3)ccc21 | -7.3% |
| COCCn1c(=O)c(-c2cccs2)nc2cncnc21 | 2.3% [at 9.22 µM] |
| O=C(COC(=O)c1ccc2c(c1)OCCO2)NCc1ccccc1 | 1.1% |
| Cc1ccccc1-c1nc(N(C)Cc2ccco2)c2ccccc2n1 | -2.9% [at 9.22 µM] |
| COCCn1c(=O)c(-c2ccc(OC)cc2)nc2cnc(Oc3cccc(Cl)c3)nc21 | -2.7% [at 9.22 µM] |
| O=c1c(-c2ccc(F)cc2)nc2cnc(N3CCOCC3)nc2n1-c1ccccc1 | 2.3% [at 9.22 µM] |
| NC(=O)C1(N2CCCCC2)CCN(C(=O)c2ccc(C#Cc3ccccc3)o2)CC1 | 0.2% |
| Nc1ccc(-c2nnc(-c3ccc(-c4ccccc4)cc3)o2)cc1 | 1.6% |
| COc1ccc(Cl)cc1NC(=O)C1CC(=O)N(c2ccc(F)cc2)C1 (stereo unspecified) | 0% |
| CC1C(c2ccccc2)=[N+]([O-])C2(CCCC2)N1O (stereo unspecified) | 5% |
| S=c1c2[nH]cnc2ncn1CCSc1ncnc2nc[nH]c12 | 3.4% [at 9.22 µM] |
| CN1CCN(c2ncncc2-c2ccc(C(=O)N(C)C)cc2)CC1 | -2.3% [at 9.22 µM] |
| CCCCCNC(=O)Cc1ccc(OC)cc1 | 3.3% |
| COC(=O)c1ccc(CSc2nncn2C)cc1 | 15.3% |
| CC(C)(C)NC(=O)NC(=O)COC(=O)Cn1c(C(F)(F)F)nc2ccccc21 | -1.3% |
| CC(C)[C@H](CO)Nc1nc(Nc2cc(N)cc(Cl)c2)c2ncn(C(C)C)c2n1 | -2.5% |
| C[C@@H](N)[C@@H](C)Cc1ccccc1 | 0% [at 9.22 µM] |
| Cc1cc(NC(=O)CCC(=O)N(c2ccccc2)C(C(=O)NC2CCCC2)c2ccncc2)no1 (stereo unspecified) | 1% |
